Experimental findings from the OligoGym collection are described below.
Also: reference of the scale not given here.

For the first assay, the target named is TRAPPC2. As to the kind of experiment: pooled miR-30 sensor sort-seq; sequence = guide strand. To be noted: shRNA.
TTTCTGTCAAATGCACTTGATC yielded a sensor-assay potency score (higher = more potent) of -1.44.

Take ATGCACTTGATCGAATAGGAGA: the sensor-assay potency score (higher = more potent) was -1.42.

With TTTATTCCATCTTCTTGTCTTA, the sensor-assay potency score (higher = more potent) is -0.31.

The sequence TATATAAATCATAAACATCAGT had a sensor-assay potency score (higher = more potent) of -0.905.

As to TTATTCCATCTTCTTGTCTTAT, the sensor-assay potency score (higher = more potent) was -1.23.

TTGTCTTATGTCATGAAGCATA showed a sensor-assay potency score (higher = more potent) of -1.65.

Turning to TGTCAAATGCACTTGATCGAAT, the sensor-assay potency score (higher = more potent) is -0.613.

In turn, ATGAGCTATGAACTGGTTCAGA registered a sensor-assay potency score (higher = more potent) of -1.51.

As to TATTCCATCTTCTTGTCTTATG, the sensor-assay potency score (higher = more potent) is -1.41.

In the case of TTCAAGTACATGTTGTTCGATA, the sensor-assay potency score (higher = more potent) was -0.28.

For another assay, the target named is TRIL. The description is as above. The following applies: shRNA.
For TTGCCGTCTAGATCCAGCCGAT, the sensor-assay potency score (higher = more potent) was -0.561.

In the case of TTGACTAGACTCTCCAGGCCCT, the sensor-assay potency score (higher = more potent) was -0.105.

Consider TAGAAATCGCCCCTGCTGCTGG, for which the sensor-assay potency score (higher = more potent) is -0.425.

Regarding AACTTGTTGAAGTCGCATGGGT, the sensor-assay potency score (higher = more potent) was -0.301.

In the case of TAGGTGAGCACGTCGTGGGGGC, the sensor-assay potency score (higher = more potent) is -0.151.

TTGCAGCTGCTGGTCATCCAGG registered a sensor-assay potency score (higher = more potent) of -1.05.

In turn, TACAGCTCTTCCAGCCGCGAGA had a sensor-assay potency score (higher = more potent) of -1.34.

As for TTCTTGTGCAGGTCTAGGGACT, the sensor-assay potency score (higher = more potent) is -1.42.

TTGCACAGAATGAACTTGTTGA: the sensor-assay potency score (higher = more potent) worked out at 0.574.

The sequence TTGTACTGCAGGTCCAGCCGTC showed a sensor-assay potency score (higher = more potent) of -0.188.

On to TTGGTTATGAAGTTGCCGCCGA, for which the sensor-assay potency score (higher = more potent) was -0.156.

In the case of ATGAACTTGTTGAAGTCGCATG, the sensor-assay potency score (higher = more potent) was -1.34.

The next assay concerns the target TRIM23. The assay is described as above. The following applies: shRNA.
As for TAATCTGAGATTTCCTCTGTGA, the sensor-assay potency score (higher = more potent) came out at 0.349.

On to TGCAACTTCTGTAAACTGCTGC, for which the sensor-assay potency score (higher = more potent) was determined as 0.44.

For the sequence TTAATTTGTGTTTTCCACCTAC, the sensor-assay potency score (higher = more potent) was 0.335.

Regarding TAAAATTGATGCTCGGATCTGA, the sensor-assay potency score (higher = more potent) amounted to 0.781.

Regarding TACAACAAACACAACAGCTTGA, the sensor-assay potency score (higher = more potent) is 0.537.

In the case of TATGCACACAAACTACACCTGT, the sensor-assay potency score (higher = more potent) is -0.275.

In turn, TTTGTTAGCAAAAATCAGGAGC had a sensor-assay potency score (higher = more potent) of -0.0645.

With TTCTTCTGCAGCTCCATACTGA, the sensor-assay potency score (higher = more potent) is -0.628.

As for TCAGCTAGAGGAACTCGCCTGT, the sensor-assay potency score (higher = more potent) came out at 0.453.

The sequence TTTAACTTAAACAAGATAGTAG had a sensor-assay potency score (higher = more potent) of 0.417.

TTGTAGAATGAGTAACTTGAGA registered a sensor-assay potency score (higher = more potent) of -0.898.

Turning to TTTTGGTCCAATGTGAACTCGA, the sensor-assay potency score (higher = more potent) is 0.0711.

TAGAGGAACTCGCCTGTGCTTT yielded a sensor-assay potency score (higher = more potent) of -1.17.

TATCTAAAATTGATGCTCGGAT: the sensor-assay potency score (higher = more potent) is -0.778.

TAGTTTGACAACCTTCTTCCAA registered a sensor-assay potency score (higher = more potent) of -0.272.

In the case of TTTTCCGTTAACAACTTTGCAA, the sensor-assay potency score (higher = more potent) is -0.567.

Consider TAAGCTCGAATACATGACCGGG, for which the sensor-assay potency score (higher = more potent) was -0.886.

Take TAGTAGTTTTTCCAGCACCATC: the sensor-assay potency score (higher = more potent) is -1.64.
